Screen size: about 69,000 compounds; about 8,600 (12%) showed an effect of 50% or more. The sample holds strong results, similar compounds and a random draw of the others, so the mix is not that of the screen.

This assay relates to Plasmodium berghei. The assay is described as follows: Screen against P. berghei liver stage (PbLuc), transformed with Luciferase, at 10uM. The format is functional, HepG2. Conditions: tested at 10 uM.
In the case of `O=C(Nc1ccccc1-c1ccccc1)NC1CCC2(C1)OCCO2` (stereo unspecified), the INHIBITION turned out to be -6.67%.

On to `Cc1ncc(-c2ccnc(SCCN(C)C)n2)c(-c2ccco2)n1`, for which the INHIBITION stood at 70.8%.

As for `CN(C)c1cccc(C(=O)N2CCn3c(nnc3C3CC3)C2)c1`, the INHIBITION is on record as 25.4%.

Consider `CN(Cc1cccc(OC(F)(F)F)c1)Cc1cnn(C)c1`, for which the INHIBITION came out at -6.51%.

On to `O=C1[C@H]2CN(Cc3ccccc3)C[C@H]2CN1CCN1CCCC1`, for which the INHIBITION is reported as -55.3%.

Take `CN(CCC#N)C(=O)CN1CCCC1c1ccsc1` (stereo unspecified): the INHIBITION came to 10.5%.

In the case of `CCC1CN(CC(=O)NCC(C)C)CCO1` (stereo unspecified), the INHIBITION is recorded as 30.9%.

Take `CN(C)[C@@H]1CN(C(=O)Cc2cccs2)[C@@H]2CCCO[C@H]12`: the INHIBITION worked out at 24.6%.

For the compound `Cc1csc(N2CCN(C(=O)CCCNc3ncccn3)CC2)n1`, the INHIBITION came to 26.4%.

Regarding `COCCc1ncc(CN2CCC3(CCCN(CC4CC4)C3)C2)cn1` (stereo unspecified), the INHIBITION was 46.6%.

For the compound `Cc1ncc(CN2CCC3(CCCN(CC4CCC4)C3)C2)cn1` (stereo unspecified), the INHIBITION worked out at 53.5%.

With `Cc1ncsc1CNC(=O)NCC1(c2ccc3c(c2)OCO3)CC1`, the INHIBITION is on record as 70.2%.

Turning to `Cc1nc(N)ncc1C(=O)N1CCCC(CCc2ccc(F)c(F)c2)C1` (stereo unspecified), the INHIBITION was 38.5%.

For the compound `Cc1ncsc1CNC(=O)N(CCCO)C1CCc2ccccc21` (stereo unspecified), the INHIBITION worked out at -7.35%.

Turning to `Cn1cnc(S(=O)(=O)N2CCN(CC3CC3)c3ncccc3C2)c1`, the INHIBITION is recorded as -22.1%.

As to `N#CCCCS(=O)(=O)NC1(c2ccc(F)cc2)CC1`, the INHIBITION is given as 26.4%.

As for `CC(C)OCCCNC(=O)C1CC(=O)N(c2n[nH]c3cccc(F)c23)C1` (stereo unspecified), the INHIBITION is recorded as -10.9%.

For `Cc1c(CCC(=O)N2CCCC2c2ccnc(N(C)C)c2)cnn1C` (stereo unspecified), the INHIBITION is given as 23%.

Regarding `Cc1ccc(C2CCCN2S(=O)(=O)N(C)CCc2ccccn2)o1` (stereo unspecified), the INHIBITION is listed as -17.35%.

`Cc1ccc(C(CNC(=O)c2c(C)noc2C(C)C)N(C)C)cc1` (stereo unspecified): the INHIBITION is reported as 7.12%.

Regarding `Cc1ccc(NS(=O)(=O)C=c2[nH]c(=O)n3cccc3c2=O)cc1`, the INHIBITION amounted to -53.7%.

With `CO[C@@H]1CCN(c2ncc(F)cn2)[C@@H]2CN(CC3CC3)C[C@@H]21`, the INHIBITION stood at 60.3%.

With `Cn1cc(C[C@H]2[C@H](O)CCN2Cc2ccc3c(c2)OCO3)cn1`, the INHIBITION is recorded as 22.9%.

In the case of `c1ccc(CN2CCc3c(COCc4ccncc4)cncc3C2)nc1`, the INHIBITION worked out at 3.81%.

As for `O=C(Cc1ccc(-n2cnnn2)cc1)Nc1cnn(CC(F)F)c1`, the INHIBITION was 42.6%.

`O=C(Cc1noc2ccccc12)N1CCC(Nc2cccnn2)CC1`: the INHIBITION came to 43.3%.

`O=C(Nc1ccc(F)cc1)C1CSCN1` (stereo unspecified): the INHIBITION worked out at 3.38%.

`Cn1ncc(NC(=O)c2noc3c2CCCC3)c1C(N)=O`: the INHIBITION is on record as 2.6%.

As for `CSc1cccc(CN2CCC(CCC(=O)NC3CC3)CC2)c1`, the INHIBITION worked out at 35.4%.

As to `COc1ccccc1CNCc1nn(-c2ccccc2)c2c1CCC2`, the INHIBITION is 36.8%.

As for `CN(C)C(=O)[C@H]1C[C@@H]2CCN(C3CCOCC3)C[C@@H]2O1`, the INHIBITION is reported as -0.371%.

On to `CCN1CCOCC12CCN(C(=O)Cc1cccs1)CC2`, for which the INHIBITION amounted to 23.3%.

As for `CCC1(CC)Cc2ccccc2-c2nc(NCCCO)[nH]c(=O)c21`, the INHIBITION was 62.3%.

Take `NCC1CCCCN1C(=O)Cc1cccc(Br)c1` (stereo unspecified): the INHIBITION is -0.159%.

Turning to `CO[C@@]1(C)C[C@@H](O)C12CCN(C(=O)C1(c3ccccc3F)CC1)CC2`, the INHIBITION was 32.5%.

As for `NC(=O)C1CCCN(Cc2c(-c3ccco3)[nH]c3ncccc23)C1` (stereo unspecified), the INHIBITION is given as 61.4%.

`Cc1cccc(N2CCC3(CCCN(C(=O)Cc4cccnc4)C3)C2)n1` (stereo unspecified): the INHIBITION was determined as 17.5%.

For the compound `CN(Cc1ccccc1CNC(=O)C1CNC(=O)N1)C1CCCCC1` (stereo unspecified), the INHIBITION is listed as 57.7%.

For `Cc1csc(NC(=O)CN(C)CCOc2cccc(F)c2)n1`, the INHIBITION is given as 1.05%.

For the compound `CCC(C)(C)C(=O)N1CCN(C2=NCC(C)S2)CC1` (stereo unspecified), the INHIBITION came out at -87.7%.

As for `COc1ccc(-n2ccc(C(=O)NCCn3ccnc3)n2)cc1`, the INHIBITION is recorded as 5.9%.

For the compound `Cc1ccccc1CN1CCCC1c1cccc(Nc2nccs2)n1` (stereo unspecified), the INHIBITION is recorded as 71.8%.

On to `CC(C)N(C)Cc1cnc2n1CCN(C(=O)NC1CCCC1)C2`, for which the INHIBITION was 34.1%.

In the case of `CNC(=O)CSc1cnn(CC(=O)Nc2cccc(Cl)c2C)c(=O)c1Cl`, the INHIBITION is 45.7%.

Take `NC(=O)c1cnc(-c2ccccc2)nc1CCNC(=O)CN1CCCC1`: the INHIBITION came out at 12.8%.

In the case of `N#Cc1ccccc1CN1CCc2sccc2C1`, the INHIBITION is listed as 60.4%.

As for `O=C1NCCCCC1NC(=O)N1CCCc2cc(F)ccc21` (stereo unspecified), the INHIBITION is 58.9%.

As to `OCC1CCN(C[C@@H]2CN(C3Cc4ccccc4C3)C[C@@H]2CO)CC1`, the INHIBITION was 48.5%.

In the case of `CNS(=O)(=O)CC(=O)N(Cc1ccsc1)c1ccccc1`, the INHIBITION is -2.69%.

Take `Cc1ccc(OCC(C)NC(=O)CN(C)c2ccc(C#N)cn2)cc1` (stereo unspecified): the INHIBITION is 8.38%.

On to `Cc1ccc(-c2ncc(C(=O)NCCNC(=O)C3CC3)s2)c(C)c1`, for which the INHIBITION is reported as -91.8%.

As to `COc1nc2c(cc1C(=O)N1CCCC1c1ccccn1)CCC2` (stereo unspecified), the INHIBITION is given as 1.74%.

With `CCOCCC(=O)N1CCCC(c2cc(C(F)(F)F)[nH]n2)C1` (stereo unspecified), the INHIBITION came out at 7.97%.

For the compound `O=C(c1cnccn1)N1C[C@@H]2CN(Cc3cccnc3)CCO[C@@H]2C1`, the INHIBITION was determined as 22.5%.

As to `CCn1[nH]c(C)c2c(C(F)(F)C(F)(F)F)cc(=O)nc1-2`, the INHIBITION was 50.5%.

As for `COCCCNC(=O)c1cn(C(C)C)cc2c(=O)[nH]nc1-2`, the INHIBITION is 14.9%.

Source of the values: ChEMBL document CHEMBL4513216, “Probing the Open Global Health Chemical Diversity Library for Multistage-Active Starting Points for Next-Generation Antimalarials” (ACS Infect Dis, 2020).
